ChEMBL document CHEMBL4513216, “Probing the Open Global Health Chemical Diversity Library for Multistage-Active Starting Points for Next-Generation Antimalarials” (ACS Infect Dis, 2020)
Screen size: about 69,000 compounds; about 8,600 (12%) showed an effect of 50% or more. Many of the other results were omitted from the sample, so strong results are more common in it than they were.

Test system: Plasmodium berghei
Assay: Screen against P. berghei liver stage (PbLuc), transformed with Luciferase, at 10uM
Format: functional, HepG2
Settings: tested at 10 uM

SMILES	INHIBITION
O=C(COCC1CC1)N1CCCC1c1nc(-c2ccccc2F)c[nH]1 (configuration not stated)	46.4%
CC(=O)NC[C@]1(O)CCN(C(=O)c2ccc3c(c2)OCO3)C[C@H]1O	59%
Cc1nn(C)c(Cl)c1C1CCCN1Cc1ccccn1 (configuration not stated)	8.64%
CN(c1ncnc2c1cnn2C)C1CCCN(c2cccnn2)C1 (configuration not stated)	-12.7%
CN(Cc1ccncc1)CC1CCCN(CCc2ccc(Cl)cc2)C1 (configuration not stated)	65.9%
CN(C)C(C(=O)NCC1(O)CCCCC1)c1c(F)cccc1F (configuration not stated)	-21.2%
Cc1cc(NC(=O)c2ccc(F)cc2Br)n(C)n1	-18.5%
O=c1oc2ccccc2n1CCCN1CCCC1c1ccc(O)cc1 (configuration not stated)	6.61%
Cc1onc(-c2ccncc2)c1C(=O)NC1CCCOC1 (configuration not stated)	10.8%
Cc1ccc2c(n1)N(Cc1cccnc1)CCN(C(=O)C1CCC1)C2	32.4%
CCCc1nc(N2CCCN(c3ccncc3)CC2)c2cnn(C)c2n1	39.1%
COCCN1CCOCC2(CCCN(Cc3ccc(C)o3)C2)C1 (configuration not stated)	20.2%
OCC1CCCN(c2ncnc3c2Cc2ccccc2OC3)C1 (configuration not stated)	32.1%
Cc1cn(CC(=O)Nc2cc(C(C)C)nn2C)cn1	-0.273%
CC(=O)N1CCCC1C(=O)NCCOc1c(C)cccc1C (configuration not stated)	-57.4%
COCC(=O)N1CCO[C@H]2[C@H](OC)CC[C@@H]21	50%
CO[C@@H]1CO[C@@]2(CCCN(C(=O)C3CC=CC3)C2)C1	53%
COCCOCC(=O)Nc1ccc(C)cc1Cl	-71.6%
CN(C)C(=O)C1CSCN1C(=O)CCc1ccco1 (configuration not stated)	-75%
COc1c(C)cc(CNCc2ccnc(N3CCOCC3)c2)cc1C	28.8%
Cc1ccc(CN2CCC3(CC(C(=O)NCC4CC4)=NO3)C2)cc1C (configuration not stated)	31.2%
Cc1nc(CN2CCN(C(C)c3nc(C(C)C)no3)CC2)oc1C (configuration not stated)	6.7%

SMILES	INHIBITION
Cc1cccc(CSc2ncc(Cl)c(C(=O)O)n2)c1	12.1%
Cc1ccccc1N1CCN(C(=O)c2ncc(F)cc2F)C(C)C1 (configuration not stated)	33%
CNc1cc(C)nc(C2COCCN2CCOc2ccc(F)cc2)n1 (configuration not stated)	-12.625%
CC(C)c1ccc(CCC(=O)N(C)C2CCN(C)C2=O)cc1 (configuration not stated)	53.8%
CC(C)N(C)S(=O)(=O)N(C)Cc1ccc2c(c1)OCO2	54.3%
CC(=O)N1CCC(c2nccnc2-c2ccc(F)cc2)CC1	43.6%
CCN(C)C[C@@H]1CN(C(=O)NC2CCCCC2)C[C@@H]1CO	24.5%
CC(C)N1CCC(Cc2cncc(-c3cc(F)ccc3C(=O)O)n2)CC1	41.2%
COc1cc(C(=O)N(CCC#N)Cc2ccccn2)ccc1C	29.4%
O=C(NCC1(C(=O)O)CCC1)c1nnn(-c2ccc(F)cc2)c1C1CC1	20%
CC(NC(=O)CCCn1cnc2ccccc2c1=O)c1ncn[nH]1 (configuration not stated)	11.1%
CCOc1ccc(Cl)c(C(=O)NCc2ccc(C(=O)NC)cc2)n1	14.7%
Cc1nccn1-c1ccc(C(C)NCCc2ccccn2)cc1 (configuration not stated)	62.8%
COc1ccc(CNC(=O)NC(C)(CO)C2CC2)c(C(F)(F)F)c1 (configuration not stated)	17.8%
CCc1nc(C)sc1CN1CC[C@](O)(CC)[C@H](O)C1	-31.7%
CCc1cc(CNC(=O)N(C2CC2)C(C)c2ccco2)on1 (configuration not stated)	3.3%
CCN(CC)C(=O)[C@@H]1C[C@H](n2cc(-c3ccccn3)nn2)CN1	34%
COc1ncccc1C(=O)N1CCC2(CC1)CC(OC)CO2 (configuration not stated)	25.8%
Cc1noc(NC(=O)CCNC(=O)c2ccc(Br)cc2)n1	14.1%
CC(=O)NCCc1ccc(S(=O)(=O)Nc2ccc(C)c(F)c2)s1	32.3%
O=C(NC1CC1)C(c1ccccc1)N1CCn2c(nnc2C2CC2)C1 (configuration not stated)	6.05%
Cc1cnn(CCCNC(=O)NC(C)C(=O)Nc2ccccc2)c1 (configuration not stated)	68.8%

SMILES	INHIBITION
COc1ccc(C)cc1C(C)NC(=O)Cn1ccc(=O)n(C)c1=O (configuration not stated)	-25.9%
Cc1ccoc1C(=O)NC1CCN(CC(=O)N(C)c2ccccc2)CC1	22.3%
Cc1nc(CN2CCN(c3nc4c(s3)c(C)nn4C)CC2)cs1	73.9%
COCCNC(=O)C[C@@H]1COC[C@H]2CN(C(=O)C3CCOCC3)C[C@@H]12	69.3%
COc1cc(C(=O)NCc2cc(N3CCOCC3)ncn2)ccn1	63.7%
CN(C)c1nc2c(c(N3CCc4c(c(CO)nn4C)C3)n1)CCNC2	-2.43%
CO[C@@H]1CCN(Cc2cccc(C)n2)[C@@H]2CN(Cc3ccncc3)C[C@@H]21	-64.5%
O=C(NC1CCN(CC2CCCC2)C1)N1CCC(OCC2CC2)CC1 (configuration not stated)	39.7%
CCN(CC)Cc1cc(C(=O)N2CCC3(CC2)NCCNC3=O)c(C)o1	12.4%
COc1c(CNC2(c3noc(C)n3)CCC2)c(C)nn1C	-81.2%
COCC(=O)N1CCN(C(=O)c2scnc2C)CC1	21.3%
CN1CCC(NC(=O)c2cc(F)cc(Cl)c2O)C1=O (configuration not stated)	26.5%
CC(C)c1nccc(CN(C)Cc2cccc(-n3cccn3)c2)n1	6.9%
CSCC[C@@H](CO)NC(=O)c1sc(-c2ccccc2Cl)nc1C	9.84%
O=C(C1CC(=O)N(c2ccccc2Br)C1)N1CCCCCC1 (configuration not stated)	21.8%
CC(C)(O)c1cn(C[C@H]2C[C@@H]3CCN2C[C@@H]3C(=O)N2CCOCC2)nn1	-0.473%
CCN1CCN(C)C2(CCN(C(=O)CC(F)(F)F)CC2)C1=O	71.3%
COCCCS(=O)(=O)N1CCN(Cc2cccn2C)CC1	51.1%
Cc1nc(N2C[C@H]3CNC[C@H]3C2)c2sccc2n1	55.6%
COc1cccc(CC2CN(C3CCC3)CCO2)c1 (configuration not stated)	25.8%
O=C(NC1CC1)[C@@H]1CCO[C@@H]2CCN(C3CCCC3)C[C@H]21	3.25%
Cc1ccc(N2C[C@@H]3CN(C(=O)NC4CCCC4)C[C@]3(C(=O)O)C2)nn1	56.6%

SMILES	INHIBITION
COc1cc(OC)cc(C2CC(=O)Nc3c2nc2n3CCCC2)c1 (configuration not stated)	1.19%
C1CC(CO[C@@H]2CC[C@H]3[C@H]2OCCN3CC2CCOCC2)CCO1	7.31%
Cc1ccsc1-c1nc(CN(C)Cc2cc[nH]n2)c(C)o1	54.6%
CC(=O)N(Cc1ncc(C(C)C)o1)C1CCN(Cc2ccno2)C1 (configuration not stated)	0.1995%
O=C(c1ccc(-n2cccn2)c(F)c1)N1CCCN2CCCC2C1 (configuration not stated)	49.1%
CSc1ccc(-c2nc(CN3CCC(C(N)=O)CC3)c(C)o2)cc1	-10.2375%
Cc1cc(C(=O)NC(C)c2nnn[nH]2)c2ccc(C)c(C)c2n1 (configuration not stated)	-11.6%
COc1cc(NCCCSc2nnc(C)s2)ncn1	42.1%
COc1cccc(C2CCCN2C(=O)NCCCn2cccn2)c1 (configuration not stated)	45.7%
O=C1CC(c2ccsc2)c2c(n(C3CCOCC3)[nH]c2=O)N1 (configuration not stated)	19%
CC1(C2CCN(CC(N)=O)CC2)CN(Cc2ccccc2)C(=O)CO1 (configuration not stated)	0.301%
N#Cc1ccccc1CN1CCCC(c2nccn2CC2CC2)C1 (configuration not stated)	33.4%
COc1ccccc1C(=O)NS(=O)(=O)c1cncc(Br)c1	28.3%
CC(C)CNC(=O)[C@H]1C[C@H]2CN(C(=O)NCC3CCCCC3)C[C@@H]1O2	-41.9%
C[C@@H]1CN(C2Cc3ccccc3C2)CC[C@@]1(O)C1CCOCC1	10.2%
Cc1cc(NCC2CCCO2)cc(=O)n1C (configuration not stated)	29.3%
COc1cc(N2CCCC(c3nccn3Cc3cccnc3)C2)ncn1 (configuration not stated)	2.69%
CCC(C)(C)NC(=O)Cn1nnc(CN(C)C(=O)c2ccccc2)n1	29.6%
Cc1cnc(Nc2nccnc2C2CCN(C)CC2)s1	7.39%
Cn1cnc2c(N3CCOCC3)nc(C3CCNCC3)cc21	-76.7%
CCn1c(CNC(=O)Nc2nc(C)c(C)o2)nc2ccccc21	44.8%
COCC(C)N1CCc2onc(-c3ccc(F)c(F)c3)c2C1 (configuration not stated)	16.7%

SMILES	INHIBITION
COc1ccc(Br)c(C(=O)NCC2CC2)c1	90.2%
CCc1cccc(NC(=O)N2CCn3cnc(COC)c3C2)c1	-2.35%
CN(C)C(=O)c1cnc2n1CCN(Cc1cccc(C#N)c1)C2	33.4%
CCN1CCOCC2(CCCN(c3nncs3)C2)C1 (configuration not stated)	52.3%
COCCN1CCCC1c1nccnc1Nc1nccs1 (configuration not stated)	61.9%
CCCC1c2cccn2CCN1C(=O)c1cc(CC)no1 (configuration not stated)	44.1%
COCCCNC(=O)CCn1ncc2c(Cl)cccc21	20.9%
CN1CCCc2ccc(S(=O)(=O)NC(=O)C3CC=CC3)cc21	75.4%
CCOCC(=O)N1CCC(C2CCN(Cc3ccc(Cl)cc3)C2)CC1 (configuration not stated)	26.9%
CN(C)C(=O)c1n[nH]c2c1CN(CC1CCC1)C2	30.5%
OC1CCCN(Cc2ccc(F)c3cccnc23)C1 (configuration not stated)	54.4%
Cc1noc(C)c1-c1ccc(C2CCCN2C(=O)c2cnn(C)c2)nc1 (configuration not stated)	-32.2%
CC(=O)N1CCCC2(CCC(=O)N2Cc2cccnc2)C1 (configuration not stated)	6.27%
O=C(NCc1cccs1)C1CNCC12CCOCC2 (configuration not stated)	-30.1%
O=S(=O)(c1c(N2CCCC2)ccc2nonc12)N1CCCC1	17.7%
CC(C)(NC(=O)c1cnc(-c2ccccc2F)s1)C(N)=O	-8.9%
CC(NC(=O)c1ccnn1C)c1ccc(OCC2CC2)c(F)c1 (configuration not stated)	68.2%
CCOc1ccc(C(=O)Nc2c(C)nc3ccc(Cl)cn3c2=O)cc1	51.6%
Cc1ccc(N2CCCc3sc(C(=O)NCc4ccncc4)nc32)nn1	42.5%
